Assay results reported in PubChem BioAssay (Tox21).
Unmarked numbers belong to inactive results. Results filed as inconclusive are left out. Entries that show only a call come without a potency. The source made the active and inactive calls. Unless noted, the call rests on the fitted dose curve; in most records, active means well fitted curve in the direction sought with a large enough effect in the repeat runs; inconclusive means weak or mixed curves; inactive means no such curve, though single readings can be large; an effect the other way counts as inactive or inconclusive.

Legend:
[1] = target: Progesterone receptor (Homo sapiens) (UniProt P06401); assay: qHTS assay to identify small molecule antagonists of the progesterone receptor (PR) signaling pathway (AID 1346795; active means well fitted inhibition curve with a large enough effect in the signal ratio in the repeat runs, not every such curve was filed as active; the % refers to the signal ratio; further: potency means the concentration at half of the fitted maximal effect)
Chain of Progesterone receptor (Homo sapiens) (P06401 whole entry, looked up): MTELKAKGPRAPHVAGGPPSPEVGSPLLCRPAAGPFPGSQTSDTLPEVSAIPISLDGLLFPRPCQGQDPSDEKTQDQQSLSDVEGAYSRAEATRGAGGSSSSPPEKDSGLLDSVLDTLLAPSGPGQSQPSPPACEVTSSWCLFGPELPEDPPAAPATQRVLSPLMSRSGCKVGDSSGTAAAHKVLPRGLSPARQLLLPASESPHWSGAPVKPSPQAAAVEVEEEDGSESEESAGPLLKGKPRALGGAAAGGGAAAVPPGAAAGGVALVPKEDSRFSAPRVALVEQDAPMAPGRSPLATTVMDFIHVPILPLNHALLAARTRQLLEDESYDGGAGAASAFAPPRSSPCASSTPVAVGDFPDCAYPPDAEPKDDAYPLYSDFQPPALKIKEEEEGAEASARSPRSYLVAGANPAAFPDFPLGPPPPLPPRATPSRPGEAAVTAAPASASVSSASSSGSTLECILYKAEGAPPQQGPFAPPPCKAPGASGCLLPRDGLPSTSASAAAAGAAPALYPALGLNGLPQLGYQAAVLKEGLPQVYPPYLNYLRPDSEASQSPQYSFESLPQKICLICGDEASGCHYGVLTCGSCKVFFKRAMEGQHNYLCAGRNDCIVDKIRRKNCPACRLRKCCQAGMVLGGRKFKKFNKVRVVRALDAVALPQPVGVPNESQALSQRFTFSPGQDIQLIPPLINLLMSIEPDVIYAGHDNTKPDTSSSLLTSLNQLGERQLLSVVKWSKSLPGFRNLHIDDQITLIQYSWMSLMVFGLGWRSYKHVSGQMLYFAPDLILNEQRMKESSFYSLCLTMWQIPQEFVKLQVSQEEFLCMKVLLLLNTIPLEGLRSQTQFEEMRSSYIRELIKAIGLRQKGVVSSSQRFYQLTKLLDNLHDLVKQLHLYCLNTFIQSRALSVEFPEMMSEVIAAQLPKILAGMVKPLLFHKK
Summary of the method: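 Antagonist mode with agonist R5020 at 1 nM final and 16 hr incubation at 37C. Reporter was beta-lactamase driven by UAS in HEK293T (PR-UAS-bla), 2% charcoal-stripped serum; signal from LiveBLAzer FRET substrate, 2 hr at room temperature.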

[2] = qHTS assay to identify small molecule antagonists of the TGF-beta/Smad signaling pathway - cell viability counter screen (AID 1346824); further: nearly all actives have a fitted effect of over 50% in size
Summary of the method: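 Cytotoxicity counter-screen run in the same wells as the beta-lactamase Smad reporter read: CellTiter-Glo luminescence after 30 min at room temperature. HEK 293T SBE-bla cells had 5 hr compound exposure at 37 C with TGF-beta1 (0.25 ng/mL stock).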

[3] = qHTS assay to identify small molecule agonists of the TGF-beta/Smad signaling pathway - cell viability counter screen (AID 1346829); further: top concentration of the series differs between compounds; nearly all actives have a fitted effect of over 45% in size
Summary of the method: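 Compound-treated SBE-bla HEK 293T cells (5 hr, 37 C) were assessed for viability with CellTiter-Glo in parallel with the reporter read.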

[4] = qHTS assay to identify small molecule agonists of the TGF-beta/Smad signaling pathway (AID 1346859; active means well fitted activation curve with a large enough effect in the signal ratio in the repeat runs, not every such curve was filed as active; the % refers to the signal ratio; further: series mostly up to about 77 µM)
Summary of the method: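 Fluorescence (ex 405 nm; em 460 and 530 nm) was read 2 h after LiveBLAzer FRET substrate at RT. The preceding compound treatment of overnight-plated SBE-bla HEK293T cells lasted 5 h at 37 C.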

[5] = target: Thyrotropin-releasing hormone receptor (Homo sapiens) (UniProt P34981); assay: qHTS assay to identify small molecule antagonists of the thyrotropin-releasing hormone receptor (TRHR) signaling pathway (AID 1346877; active means well fitted inhibition curve with a large enough effect in the repeat runs, not every such curve was filed as active; further: series mostly up to about 51 µM)
Chain of Thyrotropin-releasing hormone receptor (Homo sapiens) (P34981 whole entry, looked up): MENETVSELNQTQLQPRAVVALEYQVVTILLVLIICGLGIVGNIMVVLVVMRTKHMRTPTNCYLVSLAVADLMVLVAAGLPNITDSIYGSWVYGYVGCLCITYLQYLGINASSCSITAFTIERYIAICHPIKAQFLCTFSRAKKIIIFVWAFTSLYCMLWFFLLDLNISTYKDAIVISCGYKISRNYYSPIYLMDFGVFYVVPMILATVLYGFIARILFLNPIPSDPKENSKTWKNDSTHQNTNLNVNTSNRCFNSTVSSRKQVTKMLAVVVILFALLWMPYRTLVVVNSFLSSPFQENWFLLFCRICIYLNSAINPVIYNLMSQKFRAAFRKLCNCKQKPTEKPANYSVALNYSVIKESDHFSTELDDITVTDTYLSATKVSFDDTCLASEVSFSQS
Summary of the method: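 Intracellular calcium fluorescence, read kinetically every second over 3 min, reports TRH-evoked signalling in HEK293 cells carrying TRHR. Test compounds were added 5 min ahead of a 1 nM TRH challenge.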

[6] = target: Thyrotropin-releasing hormone receptor (Homo sapiens) (UniProt P34981); assay: qHTS assay to identify small molecule agonists of the thyrotropin-releasing hormone receptor (TRHR) signaling pathway (AID 1346891; calls by dose curve; further: series mostly up to about 58 µM)
Summary of the method: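 Agonist-mode intracellular calcium readout: kinetic fluorescence over 3 min at 1 s intervals after compound addition to TRHR-HEK293 cells (18 h seeded, 2 h dye-loaded at 37 C). Fifteen concentrations, triplicates.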

[7] = Human pregnane X receptor (PXR) small molecule agonists, qHTS cell viability counter screen (AID 1346977); further: nearly all actives have a fitted effect of over 50% in size; further: potency means the concentration at half of the fitted maximal effect
Summary of the method: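 Same-well viability read: CellTiter-Fluor added after 23 hr compound exposure, fluorescence measured 1 hr later. Cells were PXR-Luc HepG2 seeded at 2,000/well in 5% charcoal-stripped FBS medium, rested 5 hr before dosing at 37 C.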

[8] = Caspase-3/7 induction in HepG2 cells by small molecules, qHTS assay (AID 1346978); further: nearly all actives have a fitted effect of over 15% in size; further: potency means the concentration at half of the fitted maximal effect
Summary of the method: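 Caspase-3/7 induction was measured by Caspase-Glo 3/7 luminescence (30 min, room temperature) after a 17 hr compound exposure of wild-type HepG2 cells seeded at 2,000 per well and pre-incubated 5 hr.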

[9] = Caspase-3/7 induction in CHO-K1 cells by small molecules, qHTS assay (AID 1346980); further: nearly all actives have a fitted effect of over 15% in size
Summary of the method: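 Luminescent Caspase-Glo 3/7 read (30min, room temperature) quantified apoptosis induction. Cells were wild-type CHO-K1, treated with compound for 17hr at 37 C and 5% CO2.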

[10] = Caspase-3/7 induction in HepG2 cells by small molecules, qHTS cell viability counter screen (AID 1346981); further: nearly all actives have a fitted effect of over 30% in size; further: potency means the concentration at half of the fitted maximal effect
Summary of the method: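 HepG2, WT, 2,000 cells/well; 5 hr pre-incubation 37 C/5% CO2; compound pin-transferred from DMSO; 16 hr exposure; CellTiter-Fluor, 1 hr; fluorescence read.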

[11] = target: Cytochrome P450 2C19 (Homo sapiens) (UniProt P33261); assay: Cytochrome P450 Family 2 Subfamily C Member 19 (CYP2C19) small molecule antagonists: luciferase reporter qHTS assay (AID 1671197); further: nearly all actives have a fitted effect of over 65% in size; further: potency means the concentration at half of the fitted maximal effect
Chain of Cytochrome P450 2C19 (Homo sapiens) (P33261 whole entry, looked up): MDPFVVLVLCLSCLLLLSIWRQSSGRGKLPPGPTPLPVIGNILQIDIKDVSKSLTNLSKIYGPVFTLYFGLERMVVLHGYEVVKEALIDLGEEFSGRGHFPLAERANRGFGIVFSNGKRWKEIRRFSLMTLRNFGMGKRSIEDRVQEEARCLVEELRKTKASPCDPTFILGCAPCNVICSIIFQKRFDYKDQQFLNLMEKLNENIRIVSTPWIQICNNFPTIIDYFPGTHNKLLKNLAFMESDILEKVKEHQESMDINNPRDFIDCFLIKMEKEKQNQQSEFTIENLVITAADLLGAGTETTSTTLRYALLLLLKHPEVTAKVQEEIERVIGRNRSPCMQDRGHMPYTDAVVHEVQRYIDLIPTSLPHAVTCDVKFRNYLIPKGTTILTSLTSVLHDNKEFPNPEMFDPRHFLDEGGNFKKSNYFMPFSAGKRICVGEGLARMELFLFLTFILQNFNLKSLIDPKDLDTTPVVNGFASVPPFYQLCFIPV
Summary of the method: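 P450-Glo CYP2C19 screening system; proluciferin substrate; DMSO compound stocks; 10 min RT preincubation; NADPH regeneration, 1 h at 37C; luciferin detection reagent, 20 min RT; luminescence as RLU.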

[12] = target: Cytochrome P450 2C9 (Homo sapiens) (UniProt P11712); assay: Cytochrome P450 Family 2 Subfamily C Member 9 (CYP2C9) small molecule antagonists: luciferase reporter qHTS assay (AID 1671198); further: nearly all actives have a fitted effect of over 50% in size; further: potency means the concentration at half of the fitted maximal effect
Chain of Cytochrome P450 2C9 (Homo sapiens) (P11712 whole entry, looked up): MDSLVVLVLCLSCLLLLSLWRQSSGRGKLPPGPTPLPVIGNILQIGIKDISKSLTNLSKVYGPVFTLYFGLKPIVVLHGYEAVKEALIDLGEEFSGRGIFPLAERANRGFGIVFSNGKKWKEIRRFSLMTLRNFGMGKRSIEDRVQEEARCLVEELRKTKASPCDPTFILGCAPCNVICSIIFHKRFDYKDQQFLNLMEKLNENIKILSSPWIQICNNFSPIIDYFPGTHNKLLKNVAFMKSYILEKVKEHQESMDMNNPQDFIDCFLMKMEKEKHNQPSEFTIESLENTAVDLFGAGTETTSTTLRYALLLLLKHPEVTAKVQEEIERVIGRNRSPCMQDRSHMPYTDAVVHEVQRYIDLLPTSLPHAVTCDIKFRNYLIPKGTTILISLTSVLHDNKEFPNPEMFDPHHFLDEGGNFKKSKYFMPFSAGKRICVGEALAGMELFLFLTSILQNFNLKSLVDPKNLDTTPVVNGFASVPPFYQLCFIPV
Summary of the method: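 Enzyme-substrate mix preincubated with compound 10 min at room temperature; reaction started with NADPH regeneration solution, 1 h 37C. Luminescent luciferin product read after 20 min detection reagent.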

[13] = qHTS assay to identify small molecule agonists of the progesterone receptor (PR) signaling pathway - cell viability counter screen (AID 1346799; calls by dose curve; further: nearly all actives have a fitted effect of over 45% in size; further: potency means the concentration at half of the fitted maximal effect)
Summary of the method: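 Cytotoxicity measured by CellTiter-Glo luminescence (30 min, RT) in the same wells as the PR beta-lactamase agonist read. Those HEK293T cells had 16 h compound treatment at 37 C in 2% charcoal-stripped FBS medium.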

[14] = Caspase-3/7 induction in CHO-K1 cells by small molecules, qHTS cell viability counter screen (AID 1346979); further: nearly all actives have a fitted effect of over 35% in size; further: potency means the concentration at half of the fitted maximal effect
Summary of the method: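 Cytotoxicity counter screen: CellTiter-Fluor added to compound-treated wild-type CHO-K1 cells at 16 h (37C, 5% CO2), fluorescence measured 1 h later; same wells as caspase-3/7 measurement.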

[15] = target: Cytochrome P450 2D6 (Homo sapiens) (UniProt P10635); assay: Cytochrome P450 Family 2 Subfamily D Member 6 (CYP2D6) small molecule antagonists: luciferase reporter qHTS assay (AID 1671196); further: nearly all actives have a fitted effect of over 50% in size; further: potency means the concentration at half of the fitted maximal effect
Chain of Cytochrome P450 2D6 (Homo sapiens) (P10635 whole entry, looked up): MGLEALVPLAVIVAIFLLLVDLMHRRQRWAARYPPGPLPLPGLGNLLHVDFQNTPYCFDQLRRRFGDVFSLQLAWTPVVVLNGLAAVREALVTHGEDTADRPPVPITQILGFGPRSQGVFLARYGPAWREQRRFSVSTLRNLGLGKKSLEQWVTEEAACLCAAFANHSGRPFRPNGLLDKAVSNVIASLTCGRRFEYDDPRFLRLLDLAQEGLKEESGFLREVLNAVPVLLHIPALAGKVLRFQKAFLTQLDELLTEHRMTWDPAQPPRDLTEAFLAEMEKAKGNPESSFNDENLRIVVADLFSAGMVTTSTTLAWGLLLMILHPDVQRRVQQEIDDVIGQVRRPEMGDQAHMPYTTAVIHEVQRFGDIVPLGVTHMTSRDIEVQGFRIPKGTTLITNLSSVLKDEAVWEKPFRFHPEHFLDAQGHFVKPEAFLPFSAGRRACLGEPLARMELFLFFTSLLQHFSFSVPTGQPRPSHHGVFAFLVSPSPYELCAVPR
Summary of the method: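 Read-out is luminescence from luciferin formed by CYP2D6 turnover of a proluciferin substrate, recorded as relative luminescence units. Reactions ran 1 h at room temperature after NADPH regeneration solution was added.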

[16] = target: Nuclear receptor subfamily 1 group I member 2 (Homo sapiens) (UniProt O75469); assay: Human pregnane X receptor (PXR) small molecule agonists, qHTS assay (AID 1346982); further: nearly all actives have a fitted effect of over 35% in size; further: potency means the concentration at half of the fitted maximal effect
Chain of Nuclear receptor subfamily 1 group I member 2 (Homo sapiens) (O75469 whole entry, looked up): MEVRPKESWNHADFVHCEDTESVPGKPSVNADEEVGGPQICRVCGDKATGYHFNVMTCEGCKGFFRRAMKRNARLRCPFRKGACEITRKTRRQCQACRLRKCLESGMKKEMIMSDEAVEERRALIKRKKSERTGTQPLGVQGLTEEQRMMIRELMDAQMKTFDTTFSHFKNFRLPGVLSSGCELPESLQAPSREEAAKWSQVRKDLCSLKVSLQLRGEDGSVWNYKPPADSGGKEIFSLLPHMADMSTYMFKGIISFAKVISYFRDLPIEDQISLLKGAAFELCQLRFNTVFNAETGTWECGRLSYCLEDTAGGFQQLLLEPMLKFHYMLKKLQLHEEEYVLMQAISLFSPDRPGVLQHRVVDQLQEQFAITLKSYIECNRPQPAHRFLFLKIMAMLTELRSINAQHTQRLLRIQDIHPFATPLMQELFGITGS
Summary of the method: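 Luciferase signal from ONE-Glo (30 min, room temperature) measured activation of hPXR-driven CYP3A4 reporter expression in PXR-Luc HepG2 cells treated with compounds for 24 hr at 37 C.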

[17] = target: Nuclear receptor subfamily 1 group I member 2 (Homo sapiens) (UniProt O75469); assay: CYP3A4 induction through human pregnane X receptor (PXR) by small molecules, qHTS assay (AID 1346984); further: nearly all actives have a fitted effect of over 40% in size
Summary of the method: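 Luminescence readout: luciferase signal after One-Glo (30 min, room temperature), following 3 h at 37C with 3uM final Luciferin-IPA P450 substrate. Cells were DPX-2 (HepG2, PXR/CYP3A4-luc co-transfected) dosed for 24 h.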

[18] = target: Nuclear receptor subfamily 1 group I member 2 (Homo sapiens) (UniProt O75469); assay: Human pregnane X receptor (PXR) activation by small molecules, qHTS assay (AID 1346985); further: potency means the concentration at half of the fitted maximal effect; nearly all actives have a fitted effect of over 40% in size
Summary of the method: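 DPX-2 cells (HepG2 co-transfected with a PXR response element and a CYP3A4-promoter luciferase construct) were seeded at 2,000 per well, rested 5 hr at 37C, then exposed to DMSO-dissolved compounds for 24 hr. Activation was read as luciferase luminescence.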

SMILES | Potency [1] | Potency [2] | Potency [3] | Potency [4] | Potency [5] | Potency [6] | Potency [7] | Potency [8] | Potency [9] | Potency [10] | Potency [11] | Potency [12] | Potency [13] | Potency [14] | Potency [15] | Potency [16] | Potency [17] | Potency [18]
CC(=O)Oc1ccc(C2(c3ccc(OC(C)=O)cc3)Oc3ccccc3NC2=O)cc1 | 21.1 µM (active) | inactive | inactive | inactive | inactive | inactive | inactive | inactive | inactive | inactive | 6.92 µM (active) | 2.45 µM (active) | – | – | – | – | – | –
CCCCCCCC(OC)OC | inactive | inactive | inactive | inactive | inactive | inactive | inactive | inactive | inactive | inactive | – | inactive | inactive | inactive | inactive | – | – | –
CCCCCCCCCCCCCCCC | inactive | inactive | inactive | – | – | – | inactive | inactive | inactive | inactive | inactive | 39.9 µM (active) | inactive | inactive | inactive | inactive | – | –
CCCCCCC(C)Nc1ccc(Nc2ccccc2)cc1 (configuration not stated) | 48.6 µM (active) | inactive | inactive | inactive | inactive | inactive | – | inactive | inactive | – | – | 7.1 µM (active) | – | – | 28.3 µM (active) | 21.7 µM (active) | – | –
O=C1NC2CCCCN2C12CCN(CCCN1c3ccccc3CCc3ccc(Cl)cc31)CC2 (configuration not stated) | 26.6 µM (active) | inactive | – | – | inactive | inactive | 26.6 µM (active) | 29.8 µM (active) | – | 29.8 µM (active) | – | inactive | 23.7 µM (active) | 26.6 µM (active) | 7.76 µM (active) | inactive | – | –
CCCCCCOc1ccc(O)cc1 | 13.7 µM (active) | inactive | inactive | inactive | inactive | inactive | – | inactive | inactive | – | 20 µM (active) | 39.9 µM (active) | inactive | 61.1 µM (active) | 79.6 µM (active) | 48.6 µM (active) | – | –
O=C1Nc2ccc(Cl)cc2[C@@](C#CC2CC2)(C(F)(F)F)O1 | 7.5 µM (active) | – | inactive | inactive | inactive | inactive | – | – | inactive | – | – | 15.5 µM (active) | inactive | – | inactive | – | – | –
CCN(CC)CCCN(c1ccccc1)C1Cc2ccccc2C1 | inactive | inactive | inactive | inactive | – | – | 23.7 µM (active) | inactive | inactive | inactive | – | inactive | – | inactive | 0.389 µM (active) | – | inactive | 5.01 µM (active)
CCO[Si](C)(C)OCC | inactive | inactive | inactive | inactive | – | – | inactive | inactive | inactive | inactive | inactive | inactive | inactive | inactive | inactive | inactive | – | –
